Where “and” joins values, the source holds several entries; their conditions need not be identical. Identical values can stand only once. Records with an inconclusive call do not appear. A structure can be active in one record and inactive in another. Calls of active or inactive are those of the source. How the source made its calls: active means hit-call score of the fitted dose curve at least 0.9, where 1 is the maximum; inconclusive means response in the unintended direction; inactive means score below 0.9.
Key:
[1] = tested on: turtle Estrogen Receptor (ERa), gene 101933533; assay: ATG_trERa_XSP2: Attagene TRANS-FACTORIAL Multi-Species (XSP2) HepG2 Assay for turtle Estrogen Receptor (ERa) (AID 2283812);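 further: human HepG2 liver cells transiently expressing turtle ERa-Gal4 chimeric receptor; actives raise reporter signal above DMSO so AC50 reflects agonist activity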
How it was run: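 HepG2 cells transiently transfected with GAL4-UAS reporter units expressing turtle ERa-Gal4 chimera. Reporter mRNA measured after 24 h dosing by RT-PCR, fluorescent labelling and capillary electrophoresis; gain of signal fitted versus DMSO.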

[2] = molecular target: zebrafish Estrogen Receptor (ER1), esr1 (gene 259252) (UniProt P57717); assay: ATG_zfER1_XSP2: Attagene TRANS-FACTORIAL Multi-Species (XSP2) HepG2 Assay for zebrafish Estrogen Receptor (ER1) (AID 2283816)
Chain of zebrafish Estrogen Receptor (ER1), esr1 (gene 259252) (P57717 whole entry, looked up, the tested form may be a part): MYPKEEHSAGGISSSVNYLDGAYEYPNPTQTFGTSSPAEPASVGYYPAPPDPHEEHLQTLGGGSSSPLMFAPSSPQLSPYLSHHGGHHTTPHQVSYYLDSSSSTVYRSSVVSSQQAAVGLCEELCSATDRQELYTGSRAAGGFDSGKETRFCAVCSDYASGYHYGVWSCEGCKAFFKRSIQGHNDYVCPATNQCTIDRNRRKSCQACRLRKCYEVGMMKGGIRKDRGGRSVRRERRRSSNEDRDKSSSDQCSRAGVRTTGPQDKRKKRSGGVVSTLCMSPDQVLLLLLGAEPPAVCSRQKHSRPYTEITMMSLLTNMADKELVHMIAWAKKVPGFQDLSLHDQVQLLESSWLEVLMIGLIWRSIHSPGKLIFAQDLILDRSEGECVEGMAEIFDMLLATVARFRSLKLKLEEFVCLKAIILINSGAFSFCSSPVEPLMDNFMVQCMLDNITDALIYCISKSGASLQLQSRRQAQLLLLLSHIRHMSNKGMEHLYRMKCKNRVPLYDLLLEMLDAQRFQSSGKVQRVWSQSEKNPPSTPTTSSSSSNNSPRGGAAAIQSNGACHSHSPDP
How it was run: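 HepG2 cells transiently transfected with a GAL4-UAS reporter and a chimeric zebrafish ER1-Gal4 construct, dosed 24 h. Reporter mRNA quantified by RT-PCR, labelling, HpaI digestion and capillary electrophoresis, relative to DMSO.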

[3] = molecular target: chicken Estrogen Receptor (ERa), ESR1 (gene 396099) (UniProt P06212); assay: ATG_chERa_XSP2: Attagene TRANS-FACTORIAL Multi-Species (XSP2) HepG2 Assay for chicken Estrogen Receptor (ERa) (AID 2283817);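 further: actives raise reporter signal above DMSO so AC50 reflects ER activation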
Chain of chicken Estrogen Receptor (ERa), ESR1 (gene 396099) (P06212 whole entry, looked up): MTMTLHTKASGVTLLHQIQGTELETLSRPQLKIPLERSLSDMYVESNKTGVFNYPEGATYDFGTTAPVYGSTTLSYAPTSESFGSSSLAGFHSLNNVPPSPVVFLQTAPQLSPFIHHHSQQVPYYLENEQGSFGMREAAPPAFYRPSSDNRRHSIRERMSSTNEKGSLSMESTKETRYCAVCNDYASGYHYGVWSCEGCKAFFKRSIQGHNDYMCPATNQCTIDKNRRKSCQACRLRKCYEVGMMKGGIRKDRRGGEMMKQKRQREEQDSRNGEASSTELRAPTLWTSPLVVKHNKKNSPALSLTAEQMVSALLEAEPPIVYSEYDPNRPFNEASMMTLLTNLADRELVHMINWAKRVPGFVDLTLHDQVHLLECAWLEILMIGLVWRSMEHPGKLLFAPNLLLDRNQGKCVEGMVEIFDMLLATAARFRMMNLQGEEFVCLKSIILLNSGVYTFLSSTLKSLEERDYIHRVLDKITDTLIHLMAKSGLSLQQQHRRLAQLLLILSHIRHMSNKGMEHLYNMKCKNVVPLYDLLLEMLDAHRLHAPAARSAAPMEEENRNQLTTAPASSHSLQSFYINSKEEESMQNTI
Experimental: ATG_XSP2_multi-species_TRANS is a cell-based, multiplexed assay created by modifying the existing Attagene TRANS-FACTORIAL system to include a panel of nuclear receptors from some or all the following species: human (Homo sapiens), mouse (Mus musculus), frog (Xenopus laevis), zebrafish (Danio rerio), chicken (Gallus gallus), and turtle (Chrysemys picta). The ECOTOX-FACTORIAL format uses HepG2, a human liver cell line, with measurements taken at 24 hours after chemical dosing in a 24-well plate. Xsp2 included 3 nM 6-alpha-fluorotestosterone and 1.5 nM norgestrel to stimulate the androgen receptor.ATG_chERa_XSP2 is one of 29 assay components measured or calculated from the ATG_XSP2_multi-species_TRANS assay. It is designed to make measurements of mRNA induction, a form of inducible reporter, as detected with fluorescence intensity signals by Reverse transcription polymerase chain reaction (RT-PCR) and Capillary electrophoresis technology.The assay endpoint ATG_chERa_XSP2 was analyzed in the positive analysis fitting direction relative to DMSO as the negative control and baseline of activity. Using a type of inducible reporter, measures of mRNA for gain-of-signal activity can be used to understand the reporter gene at the transcription factor-level as they relate to the gene ER. Furthermore, this assay endpoint can be referred to as a primary readout, because this assay has produced multiple assay endpoints where this one serves a reporter gene function. To generalize the intended target to other relatable targets, this assay endpoint is annotated to the nuclear receptor intended target family, where the subfamily is steroidal.
Human liver HepG2 cells are transiently transfected with multiple reporter transcription units (MRTUs) in 6-well plates using FuGene 6 reagent (Roche; 3 ml FuGene/1 mg DNA). The MRTU constructs are regulated by a cis-regulating element (promoter). […] A major difference between the CIS and TRANS system is that in CIS activities of endogenous TFs are measured, whereas the TRANS assay evaluates changes in activities of exogenous, chimeric NR-Gal4 proteins. […] At the end of 24 hour incubation, total RNA was isolated using TriZol reagent (Invitrogen). The isolated RNA is then reverse-transcribed using oligo(dT) primer and Mo-MLV reverse transcriptase (Invitrogen) with DNAse I (Ambion) treatment for 30 min. The one-tenth of the produced cDNA was amplified by PCR using Taq DNA polymerase (Invitrogen) and two reporter sequence-specific primers. The PCR products were fluorescently labeled by primer extension with 6-arboxyfluorescein (6-FAM) 5'-labeled reporter sequence-specific primer (2 min at 95 C, 20 s at 68 C and 10 min at 72 C) and these products were digested with 5U of HpaI (New England Biolabs) for 2h at 37 C. The fragments were purified using Qiaquick PCR columns (Qiagen), analyzed on an ABI 3130xL genetic analyzer (Applied Biosystems) with peak positions identified by using a set of X-rhodamine (ROX)-labeled MapMarker1000 molecular weight standards (BioVentures). The raw capillary electrophoresis data was processed using Attagraph software (Attagene).

[4] = tested on: zebrafish Estrogen Receptor (ER2a), gene 317734; assay: ATG_zfER2a_XSP2: Attagene TRANS-FACTORIAL Multi-Species (XSP2) HepG2 Assay for zebrafish Estrogen Receptor (ER2a) (AID 2283818);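 further: hits raise reporter mRNA so AC50 reflects activation of zebrafish ER2a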
How it was run: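 HepG2 cells transiently transfected with GAL4-UAS reporter units and chimeric zebrafish ER2a-Gal4, exposed 24 h; medium contains 3 nM 6-alpha-fluorotestosterone and 1.5 nM norgestrel. Reporter mRNA quantified by RT-PCR, HpaI digestion, capillary electrophoresis; gain versus DMSO.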

[5] = tested on: frog Estrogen Receptor (ER), gene 398734; assay: ATG_frER1_XSP2: Attagene TRANS-FACTORIAL Multi-Species (XSP2) HepG2 Assay for frog Estrogen Receptor (ER) (AID 2283821);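 further: hits raise reporter mRNA above DMSO baseline so potency means agonist or activator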
How it was run: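 HepG2 cells transiently transfected with GAL4-UAS reporter units expressing a chimeric frog ER-Gal4 protein; 24 h exposure. Reporter mRNA quantified by RT-PCR, fluorescent labelling and capillary electrophoresis; gain of signal fitted against DMSO baseline.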

[6] = molecular target: Estrogen receptor beta (Homo sapiens) (UniProt Q92731); assay: ATG_hERb_XSP2: Attagene TRANS-FACTORIAL Multi-Species (XSP2) HepG2 Assay for human Estrogen Receptor (ERb) (AID 2283813);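 further: actives raise reporter mRNA above DMSO so AC50 reflects agonist induction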
Chain of Estrogen receptor beta (Homo sapiens) (Q92731 whole entry, looked up, the tested form may be a part): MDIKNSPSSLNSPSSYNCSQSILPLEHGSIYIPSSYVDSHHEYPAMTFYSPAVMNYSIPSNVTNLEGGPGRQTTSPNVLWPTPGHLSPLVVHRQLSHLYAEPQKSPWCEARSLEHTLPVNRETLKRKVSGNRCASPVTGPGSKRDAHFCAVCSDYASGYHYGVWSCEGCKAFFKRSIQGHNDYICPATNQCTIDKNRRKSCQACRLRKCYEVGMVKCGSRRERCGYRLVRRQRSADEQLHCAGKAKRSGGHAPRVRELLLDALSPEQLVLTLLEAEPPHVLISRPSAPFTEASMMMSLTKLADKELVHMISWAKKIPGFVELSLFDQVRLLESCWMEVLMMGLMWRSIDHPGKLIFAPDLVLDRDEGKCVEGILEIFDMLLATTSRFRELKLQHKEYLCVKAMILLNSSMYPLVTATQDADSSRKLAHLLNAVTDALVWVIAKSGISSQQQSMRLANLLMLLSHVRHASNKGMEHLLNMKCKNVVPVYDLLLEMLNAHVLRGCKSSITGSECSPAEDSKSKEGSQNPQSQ
How it was run: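 HepG2 cells transiently transfected with GAL4-UAS reporter units and chimeric human ERb-Gal4, 24 h exposure. Reporter mRNA quantified by RT-PCR with FAM labelling, HpaI digestion and capillary electrophoresis; gain of signal versus DMSO.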

[7] = molecular target: GAL4 Transcription Factor (Internal Marker), GAL4 (gene 855828) (UniProt P04386); assay: ATG_GAL4_XSP2: Attagene TRANS-FACTORIAL Multi-Species (XSP2) HepG2 Assay for GAL4 Transcription Factor (Internal Marker) (AID 2283814);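 further: GAL4 reporter mRNA background control in MRTU transfected cells not a receptor target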
Chain of GAL4 Transcription Factor (Internal Marker), GAL4 (gene 855828) (P04386 whole entry, looked up, the tested form may be a part): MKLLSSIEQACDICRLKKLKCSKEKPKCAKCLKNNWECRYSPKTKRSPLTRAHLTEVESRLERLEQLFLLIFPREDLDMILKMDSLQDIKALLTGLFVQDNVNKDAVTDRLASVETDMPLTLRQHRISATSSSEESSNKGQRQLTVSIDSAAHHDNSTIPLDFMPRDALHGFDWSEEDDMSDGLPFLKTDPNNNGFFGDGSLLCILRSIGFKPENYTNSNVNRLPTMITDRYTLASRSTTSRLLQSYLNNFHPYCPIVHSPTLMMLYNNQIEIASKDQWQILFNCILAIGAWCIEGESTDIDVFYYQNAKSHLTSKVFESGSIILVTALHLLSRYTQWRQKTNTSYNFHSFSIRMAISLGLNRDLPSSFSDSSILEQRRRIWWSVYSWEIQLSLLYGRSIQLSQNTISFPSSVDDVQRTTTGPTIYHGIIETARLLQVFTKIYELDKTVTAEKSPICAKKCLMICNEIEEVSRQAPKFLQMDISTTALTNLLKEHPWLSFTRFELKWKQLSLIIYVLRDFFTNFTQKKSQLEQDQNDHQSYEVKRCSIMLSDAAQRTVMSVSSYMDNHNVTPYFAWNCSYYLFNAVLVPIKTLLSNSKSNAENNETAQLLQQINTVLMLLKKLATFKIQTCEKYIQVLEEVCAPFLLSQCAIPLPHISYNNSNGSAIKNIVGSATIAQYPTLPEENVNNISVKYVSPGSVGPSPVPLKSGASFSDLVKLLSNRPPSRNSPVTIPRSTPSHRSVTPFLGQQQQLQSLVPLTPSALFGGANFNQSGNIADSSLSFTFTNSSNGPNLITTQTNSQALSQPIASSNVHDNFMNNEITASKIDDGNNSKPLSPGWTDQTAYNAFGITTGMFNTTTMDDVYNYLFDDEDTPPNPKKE
How it was run: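 HepG2 cells transiently transfected with GAL4-UAS reporter units, stimulated with 3 nM 6-alpha-fluorotestosterone plus 1.5 nM norgestrel, dosed 24 h. Reporter mRNA by RT-PCR/capillary electrophoresis; gain-of-signal fit versus DMSO, background control.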

[8] = tested on: turtle Androgen Receptor (AR), gene 101947425; assay: ATG_trAR_XSP2: Attagene TRANS-FACTORIAL Multi-Species (XSP2) HepG2 Assay for turtle Androgen Receptor (AR) (AID 2283815);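 on AC50: potency for gain of reporter signal meaning activation above DMSO baseline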
How it was run: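 HepG2 cells transiently transfected with GAL4-UAS reporter units for chimeric NR-Gal4 receptors; 24 h dosing in presence of 3 nM 6-alpha-fluorotestosterone and 1.5 nM norgestrel. Reporter mRNA by RT-PCR and capillary electrophoresis, gain of signal versus DMSO.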

[9] = tested on: chicken Androgen Receptor (AR), gene 422165; assay: ATG_chAR_XSP2: Attagene TRANS-FACTORIAL Multi-Species (XSP2) HepG2 Assay for chicken Androgen Receptor (AR) (AID 2283819);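 further: hits raise reporter mRNA above DMSO so potency is for activation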
How it was run: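 HepG2 cells transiently transfected with chicken AR–GAL4 chimeric reporter constructs, stimulated with 3 nM 6-alpha-fluorotestosterone plus 1.5 nM norgestrel, dosed 24 h. Reporter mRNA quantified by RT-PCR and capillary electrophoresis; gain of signal fitted versus DMSO.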

[10] = ATG_M_19_XSP2: Attagene TRANS-FACTORIAL Multi-Species (XSP2) HepG2 Assay for M32 Transcription Factor (Internal Marker) (AID 2283822)
How it was run: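 Internal background marker in a multi-species nuclear receptor TRANS panel: transfected HepG2 cells exposed 24 h, with 3 nM 6-alpha-fluorotestosterone and 1.5 nM norgestrel present. Readout is RT-PCR of reporter transcripts resolved by capillary electrophoresis, gain-of-signal versus DMSO.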

Measured: AC50

CC(C)(C)c1ccc(O)cc1
inactive: [4] | [5]
active: [1] 6.07 µM and 4.64 µM | [2] 170 µM and 51.1 µM | [3] 4.76 µM and 6.06 µM | [5] 26.6 µM

CCCCc1ccc(O)cc1
active: [1] 2.42 µM and 3.02 µM | [6] 2.45 µM and 2.3 µM | [2] 69.6 µM and 7.15 µM | [3] 3.21 µM and 1.79 µM | [4] 6.3 µM and 1.66 µM | [5] 1.96 µM and 1.08 µM

c1ccc2c(c1)Nc1ccccc1S2
active: [1] 10.7 µM and 6.48 µM | [6] 27.2 µM and 5.66 µM | [3] 11.3 µM and 4.72 µM | [4] 19 µM and 6.16 µM | [5] 14.7 µM and 13.2 µM
inactive: [7] | [2]

O=S(=O)(c1ccc(O)cc1)c1ccc(O)cc1
inactive: [8] | [9]
active: [1] 2.98 µM and 2.14 µM | [6] 1.66 µM and 1.76 µM | [8] 27 µM | [2] 41.8 µM and 17.2 µM | [3] 2.24 µM and 2.5 µM | [4] 5.32 µM and 3.79 µM | [9] 27.1 µM | [5] 2.94 µM and 894 nM

O=P(Oc1ccccc1)(Oc1ccccc1)Oc1ccccc1
inactive: [7] | [2] | [3] | [4] | [9]

CCC(C)(C)c1ccc(O)cc1
inactive: [7] | [4] | [9] | [10]
active: [1] 4.29 µM and 1.92 µM | [6] 44.4 µM and 3.05 µM | [2] 34.1 µM and 7.34 µM | [3] 3.58 µM and 2.33 µM | [5] 25.9 µM and 2.38 µM

Reference: PubChem BioAssay (EPA / NIEHS)
